Assay results from the supplement of paper PMC6992640.
± gives the standard deviation of the averaged measurements.

Experiments:
Test in all cases: cell viability (% of vehicle); higher = less cytotoxic
Settings in all cases: 10 µM; 72 h
[1] = tested on: HCI01 (cells of a triple-negative basal-like breast cancer xenograft)
[2] = tested on: HCI03 (cells of an ER-positive luminal breast cancer xenograft)
[3] = tested on: HCI09 (cells of a triple-negative luminal androgen receptor type breast cancer xenograft)
[4] = tested on: HCI11 (cells of an ER-positive luminal breast cancer xenograft)
[5] = tested on: HCI13 (cells of an ER-positive luminal breast cancer xenograft)
[6] = tested on: HCI16 (cells of a triple-negative basal-like breast cancer xenograft)
[7] = tested on: UCD52 (cells of a triple-negative basal-like breast cancer xenograft)
[8] = tested on: WHIM2 (cells of a triple-negative basal-like breast cancer xenograft)
[9] = tested on: WHIM30 (cells of a triple-negative basal-like breast cancer xenograft)
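Also: PDX cells carrying CMV promoter-driven luciferase, viability read as total photon flux per second by IVIS imaging following D-luciferin, vehicle control 0.1% DMSO.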

Structure (SMILES) | cell viability [1] | cell viability [2] | cell viability [3] | cell viability [4] | cell viability [5] | cell viability [6] | cell viability [7] | cell viability [8] | cell viability [9]
NC(CSCCCO)C(=O)O (centres undefined) [Fudosteine] | 91 ± 9.3 | 103 | 87.1 ± 7.6 | 94.5 | 107 ± 11 | 96.1 | 77.3 ± 4.8 | 112 ± 14 | 91.1 ± 8.5
O=c1ncnc2[nH][nH]cc1-2 [Allopurinol] | 111 ± 8.6 | 132 | 94.3 ± 13 | 110 | 98.9 ± 12 | 103 | 84.5 ± 3.3 | 97.49 ± 0.5 | 122 ± 8.1
COc1cc2ncnc(Nc3ccc(F)c(Cl)c3)c2cc1OCCCN1CCOCC1 [Gefitinib (ZD1839)] | 95.6 ± 51 | 55.3 | 77.9 ± 22 | 110 | 63.3 ± 1.6 | 94.8 | 52.2 ± 1.3 | 47.8 ± 2.2 | 128.3 ± 1.1
O=C([C@H](CCC/N=C(N)/N)NS(=O)(C1=C2NC[C@H](C)CC2=CC=C1)=O)N3[C@@H](C(O)=O)C[C@H](C)CC3 [Argatroban] | 116 ± 7.1 | 130 | 98 ± 6.5 | 116 | 95.2 ± 6 | 96.6 | 80.3 ± 7.5 | 98.9 ± 18 | 132 ± 14
CN(C)NN=C1N=CN=C1C(N)=O [Dacarbazine] | 122 ± 9.3 | 92.9 | 110.4 ± 0.52 | 93.5 | 120 ± 16 | 82.7 | 107 ± 8 | 80.3 ± 24 | 118 ± 25
Cc1ccnc2c1NC(=O)c1cccnc1N2C1CC1 [Nevirapine] | 112 ± 2.5 | 105 | 122 ± 49 | 113 | 96.5 ± 3.9 | 96 | 96.8 ± 6.9 | 93.1 ± 23 | 130 ± 5.6
CN1CCN2c3ncccc3Cc3ccccc3C2C1 (centres undefined) [Mirtazapine] | 66.7 ± 36 | 149 | 91.4 ± 1.8 | 103 | 118 ± 26 | 114 | 86.1 ± 2.4 | 87.6 ± 30 | 138 ± 17
Cl.O=S(=O)(c1cccc2cnccc12)N1CCCNCC1 [Fasudil (HA-1077) HCl] | 81.6 ± 18 | 93.4 | 69.3 ± 9.2 | 76.2 | 79.6 ± 5.5 | 122 | 60.4 ± 9.9 | 87.3 ± 2.9 | 92.1 ± 12
Cc1cccn2c(=O)c(-c3nnn[n-]3)cnc12.[K+] [Pemirolast potassium] | 97.99 ± 0.96 | 98.7 | 84 ± 3.5 | 90.1 | 97.8 ± 29 | 108 | 92.2 ± 1.2 | 113 ± 7.9 | 93.4 ± 17
CCC(C)(C)c1ccc(CC(C)CN2CC(C)OC(C)C2)cc1.Cl (centres undefined) [Amorolfine HCl] | 66.7 ± 39 | 129 | 88.4 ± 9.1 | 83.8 | 119 ± 36 | 119 | 58.3 ± 5.5 | 64.5 ± 32 | 166 ± 9.2
C[N+](C)(C)CCOC(=O)CCC(=O)OCC[N+](C)(C)C.O.O.[Cl-].[Cl-] [Succinylcholine Chloride Dihydrate] | 109 ± 8 | 104 | 96.9 ± 9.6 | 97.2 | 112 ± 16 | 101 | 61.6 ± 1.2 | 89.3 ± 5.8 | 133 ± 22
